Measured values reported in PubChem BioAssay (Tox21).
Where a structure was tested more than once in an assay, its records may differ in their call. Active and inactive are the calls of the source. Unless noted, calls follow the shape of the dose curve; as a rule, active = well fitted curve in the direction sought with a large enough effect in the repeat runs; inconclusive = weak or mixed curves; inactive = no such curve, though single readings can be large; an effect the other way counts as inactive or inconclusive.

What was measured:
[1] = qHTS assay to identify small molecule antagonists of the thyroid receptor (TR) signaling pathway (AID 743065); also: nearly all actives have a fitted effect of over 55% in size; also: potency is read from the fitted curve at half-maximal effect
Procedure, shortened: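 GH3.TRE-Luc rat pituitary cells (two TREs driving luciferase) were dosed with compound, then stimulated with 1 nM T3 (final) for 23.5 h at 37 C. ONE-Glo luminescence was the read-out, with CellTiter-Fluor fluorescence as the cytotoxicity counter-screen.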

[2] = tested on: thyroid hormone receptor (rat, GH3 cells); experiment: qHTS assay to identify small molecule agonists of the thyroid receptor (TR) signaling pathway (AID 743066; calls by dose curve)
[3] = biological target: Estrogen receptor (Homo sapiens) (UniProt P03372); experiment: qHTS assay to identify small molecule antagonists of the estrogen receptor alpha (ER-alpha) signaling pathway (AID 743069; active = well fitted curve in the direction sought with a large enough effect in the signal ratio in the repeat runs, not every such curve was filed as active; inconclusive = weak or mixed curves, or effect the other way; inactive = no such curve, though single readings can be large or run the other way; the % refers to the signal ratio; also: potency is read from the fitted curve at half-maximal effect)
Procedure, shortened: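 Beta-lactamase FRET fluorescence is read after 2 hr at room temperature with LiveBLAzer B/G substrate. Before that, ER-alpha-bla HEK293 cells sit 4 hr after plating, then receive compound plus 17beta-estradiol and incubate 18 hr at 37C.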

[4] = qHTS assay to identify small molecule antagonists of the estrogen receptor alpha (ER-alpha) signaling pathway - cell viability counter screen (AID 743074; calls by dose curve;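 also: HEK293 cells carrying ER-alpha-UAS-bla reporter stimulated with 17beta-estradiol; nearly all actives have a fitted effect of over 45% in size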; also: potency is read from the fitted curve at half-maximal effect)
[5] = biological target: Estrogen receptor (Homo sapiens) (UniProt P03372); experiment: qHTS assay to identify small molecule agonists of the estrogen receptor alpha (ER-alpha) signaling pathway (AID 743075; calls by dose curve;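 also: HEK293 GripTite cells with ER-alpha and UAS-driven beta-lactamase reporter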; also: potency is read from the fitted curve at half-maximal effect); settings: HEK293 ER-alpha-UAS-bla, beta-lactamase FRET ratio, 18 h; activation: at 70.1 µM (top of the series)
[6] = biological target: Estrogen receptor (Homo sapiens) (UniProt P03372); experiment: qHTS assay to identify small molecule agonists of the estrogen receptor alpha (ER-alpha) signaling pathway using the BG1 cell line (AID 743079); settings: BG1Luc4E2 cells, ERE-luciferase agonist, 22 h; for activation: at 70.3 µM (top of the series); also: potency is read from the fitted curve at half-maximal effect; as to all read-outs here: nearly all actives have a fitted effect of over 20% in size
[7] = qHTS assay to identify small molecule antagonists of the estrogen receptor alpha (ER-alpha) signaling pathway using the BG1 cell line - cell viability counter screen (AID 743081);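 also: compound given together with 17beta-estradiol as the ER stimulus; nearly all actives have a fitted effect of over 45% in size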; also: potency is read from the fitted curve at half-maximal effect
Aromatase (Homo sapiens) = Aromatase (Homo sapiens) (UniProt P11511); experiment: qHTS assay to identify aromatase inhibitors (AID 743083); also: nearly all actives have a fitted effect of over 55% in size; also: potency is read from the fitted curve at half-maximal effect
[8] = qHTS assay to identify aromatase inhibitors - cell viability counter screen (AID 743084);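 also: cells stimulated with testosterone during compound exposure; nearly all actives have a fitted effect of over 55% in size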; also: potency is read from the fitted curve at half-maximal effect
[9] = biological target: Aryl hydrocarbon receptor (Homo sapiens) (UniProt P35869); experiment: qHTS assay to identify small molecule that activate the aryl hydrocarbon receptor (AhR) signaling pathway (AID 743085); also: nearly all actives have a fitted effect of over 15% in size; also: potency is read from the fitted curve at half-maximal effect;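 as to activation: HG2L7.5c1 human HepG2 liver cells with stably integrated DRE-driven firefly reporter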
Procedure, shortened: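 Measured in HG2L7.5c1 cells: CellTiter-Fluor signal (30 min incubation, 37C) for viability, then luciferase luminescence (30 min, room temperature). Compound contact time was 24 h at 37C, following a 5 h pre-incubation.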

[10] = qHTS assay to identify small molecule that activate the aryl hydrocarbon receptor (AhR) signaling pathway - cell viability counter screen (AID 743086); also: nearly all actives have a fitted effect of over 45% in size; also: potency is read from the fitted curve at half-maximal effect
Procedure, shortened: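 HepG2-AhR-luc (HG2L7.5c1) cells, 4000/well, treated 24 h at 37 C with compound; viability measured as CellTiter-Fluor fluorescence after 30 min in the same wells as the luciferase read.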

[11] = biological target: Peroxisome proliferator-activated receptor gamma (Homo sapiens) (UniProt P37231); experiment: qHTS assay to identify small molecule agonists of the peroxisome proliferator-activated receptor gamma (PPARg) signaling pathway (AID 743094; active = well fitted activation curve with a large enough effect in the signal ratio in the repeat runs, not every such curve was filed as active; inconclusive = weak or mixed curves, or effect the other way; inactive = no such curve, though single readings can be large or run the other way; the % refers to the signal ratio)
Procedure, shortened: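 Agonist activity was taken from a beta-lactamase reporter (FRET substrate, 1 h at room temperature) in HEK293H cells carrying a PPARg UAS-bla construct. Compounds in DMSO were incubated 17 h at 37C after a 5 h cell pre-incubation.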

[12] = qHTS assay to identify small molecule antagonists of the peroxisome proliferator-activated receptor gamma (PPARg) signaling pathway - cell viability counter screen (AID 743194); also: nearly all actives have a fitted effect of over 55% in size
Procedure, shortened: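 Cytotoxicity counter screen in PPARg-bla HEK293H cells, same wells as reporter assay. Compounds plus 50 nM rosiglitazone (final) for 17 h at 37 C, then viability read by CellTiter-Glo luminescence.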

[13] = qHTS assay for small molecule agonists of the antioxidant response element (ARE) signaling pathway (AID 743202; active = well fitted activation curve with a large enough effect in the signal ratio in the repeat runs, not every such curve was filed as active; inconclusive = weak or mixed curves, or effect the other way; inactive = no such curve, though single readings can be large or run the other way; the % refers to the signal ratio; also: potency is read from the fitted curve at half-maximal effect)
Procedure, shortened: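 HepG2 ARE-bla reporter line, 2,000 cells/well; 5 h preincubation 37 C/5% CO2; compound (DMSO) 16 h 37 C; B/G FRET substrate 2 h RT; fluorescence intensity.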

[14] = qHTS assay for small molecule agonists of the antioxidant response element (ARE) signaling pathway - cell viability counter screen (AID 743203; calls by dose curve; also: nearly all actives have a fitted effect of over 55% in size; also: potency is read from the fitted curve at half-maximal effect)
Procedure, shortened: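 Viability counter screen: CellTiter-Glo luminescence, read after 30 min at room temperature, in ARE-bla HepG2 wells. Compound exposure lasted 16 h at 37C/5% CO2, following a 5 h pre-incubation of the cells after plating.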

[15] = qHTS assay for small molecule activators of the heat shock response signaling pathway - cell viability counter screen (AID 743209); also: nearly all actives have a fitted effect of over 50% in size; also: potency is read from the fitted curve at half-maximal effect
Procedure, shortened: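 Cytotoxicity counter screen run in the same wells as the heat-shock bla reporter assay: HeLa HSE-bla cells, 5 h compound exposure at 37 C, viability read by CellTiter-Glo luminescence.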

[16] = biological target: Peroxisome proliferator-activated receptor gamma (Homo sapiens) (UniProt P37231); experiment: qHTS assay to identify small molecule antagonists of the peroxisome proliferator-activated receptor gamma (PPARg) signaling pathway (AID 743191; calls by dose curve; also: nearly all actives have a fitted effect of over 30% in size)
Procedure, shortened: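 GeneBLAzer PPARg UAS-bla HEK293H cells, 5 h post-plating, exposed to compounds 17 h at 37C. LiveBLAzer B/G FRET substrate added for 1 h at room temperature; beta-lactamase reporter read by fluorescence intensity.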

[17] = qHTS assay for small molecule activators of the heat shock response signaling pathway (AID 743210; active = well fitted activation curve with a large enough effect in the signal ratio in the repeat runs, with a control signal flat, not every such curve was filed as active; inconclusive = weak or mixed curves; the % refers to the signal ratio; also: potency is read from the fitted curve at half-maximal effect;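 as to activation: HeLa cells with beta-lactamase reporter driven by heat shock elements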)
Procedure, shortened: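 Beta-lactamase reporter read-out: FRET substrate fluorescence after 2.5 h at RT, following 5 h compound treatment at 37 C of HeLa cells carrying HSE-driven bla reporter; quantitative HTS format.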

[18] = qHTS assay to identify small molecule antagonists of the estrogen receptor alpha (ER-alpha) signaling pathway using the BG1 cell line (AID 743080; calls by dose curve;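 also: BG1 cells stimulated with 17beta-estradiol alongside compound; nearly all actives have a fitted effect of over 25% in size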; also: potency is read from the fitted curve at half-maximal effect)
Procedure, shortened: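 BG1-Luc-4E2 cells (endogenous full-length ER-alpha, 4xERE luciferase) hormone-starved 5 days in charcoal-stripped FBS, plated 4,000/well for 24 h, then compound plus 17beta-estradiol for 21.5 h at 37 C; ONE-Glo luminescence read.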
% is scaled to controls: 0 for no effect and ±100 for the full control effect.

Sequence of Aryl hydrocarbon receptor (Homo sapiens) (P35869 whole entry, looked up): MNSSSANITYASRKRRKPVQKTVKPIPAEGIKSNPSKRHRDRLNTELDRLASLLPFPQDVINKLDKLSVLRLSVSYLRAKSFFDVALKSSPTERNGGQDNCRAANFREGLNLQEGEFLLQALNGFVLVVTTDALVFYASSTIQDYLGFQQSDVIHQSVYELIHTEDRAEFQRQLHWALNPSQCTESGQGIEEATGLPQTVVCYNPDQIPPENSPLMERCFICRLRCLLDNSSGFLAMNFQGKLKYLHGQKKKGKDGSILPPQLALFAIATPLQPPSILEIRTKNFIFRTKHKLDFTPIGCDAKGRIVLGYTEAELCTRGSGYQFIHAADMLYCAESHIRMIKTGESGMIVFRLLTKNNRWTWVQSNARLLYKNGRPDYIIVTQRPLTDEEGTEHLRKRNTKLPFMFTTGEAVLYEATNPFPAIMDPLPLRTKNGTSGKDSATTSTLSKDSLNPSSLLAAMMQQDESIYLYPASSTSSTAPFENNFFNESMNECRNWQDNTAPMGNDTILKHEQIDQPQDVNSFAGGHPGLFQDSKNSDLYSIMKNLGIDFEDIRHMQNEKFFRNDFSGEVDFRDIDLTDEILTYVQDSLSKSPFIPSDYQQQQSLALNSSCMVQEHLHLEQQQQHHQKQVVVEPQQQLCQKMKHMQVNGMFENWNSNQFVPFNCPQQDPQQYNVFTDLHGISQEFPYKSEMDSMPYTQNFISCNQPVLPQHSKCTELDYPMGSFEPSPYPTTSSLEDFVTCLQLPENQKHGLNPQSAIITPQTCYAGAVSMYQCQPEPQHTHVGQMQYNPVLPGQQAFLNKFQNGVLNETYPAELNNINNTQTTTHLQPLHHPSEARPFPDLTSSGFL
Sequence of Estrogen receptor (Homo sapiens) (P03372 whole entry, looked up): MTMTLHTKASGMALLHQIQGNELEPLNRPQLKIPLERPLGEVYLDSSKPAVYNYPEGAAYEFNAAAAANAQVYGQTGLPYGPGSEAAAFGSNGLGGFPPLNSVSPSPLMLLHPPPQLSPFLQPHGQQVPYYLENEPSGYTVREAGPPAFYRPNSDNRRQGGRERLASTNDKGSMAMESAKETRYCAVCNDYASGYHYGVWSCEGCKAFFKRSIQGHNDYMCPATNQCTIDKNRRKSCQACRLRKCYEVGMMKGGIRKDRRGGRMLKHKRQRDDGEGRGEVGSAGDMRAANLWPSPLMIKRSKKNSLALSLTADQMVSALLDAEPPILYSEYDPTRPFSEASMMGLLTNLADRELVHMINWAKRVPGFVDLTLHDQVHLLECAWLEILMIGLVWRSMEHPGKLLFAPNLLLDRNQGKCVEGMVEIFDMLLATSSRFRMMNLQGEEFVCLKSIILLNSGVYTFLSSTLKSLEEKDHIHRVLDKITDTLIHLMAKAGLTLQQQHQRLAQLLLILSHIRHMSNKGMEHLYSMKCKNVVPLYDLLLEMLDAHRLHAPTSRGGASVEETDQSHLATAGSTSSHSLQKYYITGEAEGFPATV
Sequence of Aromatase (Homo sapiens) (P11511 whole entry, looked up): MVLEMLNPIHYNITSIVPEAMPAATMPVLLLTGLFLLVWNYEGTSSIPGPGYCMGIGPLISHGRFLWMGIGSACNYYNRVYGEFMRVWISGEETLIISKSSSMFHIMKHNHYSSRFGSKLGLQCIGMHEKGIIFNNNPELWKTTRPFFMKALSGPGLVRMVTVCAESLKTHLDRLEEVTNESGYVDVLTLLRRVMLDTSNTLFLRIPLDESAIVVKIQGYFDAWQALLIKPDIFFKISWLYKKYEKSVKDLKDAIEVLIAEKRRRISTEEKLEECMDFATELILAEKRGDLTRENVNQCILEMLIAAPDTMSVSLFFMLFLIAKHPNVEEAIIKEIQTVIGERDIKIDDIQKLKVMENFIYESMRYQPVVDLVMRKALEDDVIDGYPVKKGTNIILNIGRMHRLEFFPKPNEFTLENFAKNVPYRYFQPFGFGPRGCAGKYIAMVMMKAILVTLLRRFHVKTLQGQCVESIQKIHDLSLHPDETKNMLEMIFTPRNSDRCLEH
Sequence of Peroxisome proliferator-activated receptor gamma (Homo sapiens) (P37231 whole entry, looked up): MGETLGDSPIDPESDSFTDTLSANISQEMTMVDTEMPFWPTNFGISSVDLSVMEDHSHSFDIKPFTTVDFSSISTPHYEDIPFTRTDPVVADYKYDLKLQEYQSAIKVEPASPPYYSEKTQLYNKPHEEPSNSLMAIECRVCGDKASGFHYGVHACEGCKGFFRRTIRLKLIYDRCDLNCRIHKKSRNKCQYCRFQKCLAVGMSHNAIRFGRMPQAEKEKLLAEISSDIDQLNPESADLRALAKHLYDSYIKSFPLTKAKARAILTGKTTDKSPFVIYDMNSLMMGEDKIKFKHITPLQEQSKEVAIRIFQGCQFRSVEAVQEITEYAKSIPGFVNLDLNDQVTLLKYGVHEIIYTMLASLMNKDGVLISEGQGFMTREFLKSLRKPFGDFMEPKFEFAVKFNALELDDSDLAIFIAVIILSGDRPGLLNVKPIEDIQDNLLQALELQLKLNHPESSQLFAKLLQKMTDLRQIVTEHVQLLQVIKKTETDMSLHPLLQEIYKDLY

Cn1cc(C(=O)[C@@H]2CCc3nc[nH]c3C2)c2ccccc21
inactive: Potency [1] | Potency [2] | Potency [3] | Potency [4] | Potency [5] | activation [6] 5.8% | Potency [7] | Potency (Aromatase (Homo sapiens)) | Potency [8] | Potency [9] | Potency [10] | Potency [11] | Potency [12] | Potency [13] | Potency [14] | Potency [15]

CCN(C(=O)N(CC)c1ccccc1)c1ccccc1
inactive: Potency [1] | Potency [2] | Potency [4] | Potency [7] | Potency (Aromatase (Homo sapiens)) | Potency [8] | Potency [9] | Potency [10] | Potency [11] | Potency [16] | Potency [12] | Potency [15] | Potency [17]

C[C@@H]1C[C@H]2[C@@H]3CCC4=CC(=O)C=C[C@]4(C)[C@@]3(Cl)[C@@H](O)C[C@]2(C)[C@@]1(OC(=O)c1ccco1)C(=O)CCl
inactive: Potency [2] | Potency [4] | Potency [7] | Potency (Aromatase (Homo sapiens)) | Potency [8] | Potency [9] | Potency [10] | Potency [11] | Potency [16] | Potency [15]
active: Potency [13] 13.3 µM | Potency [17] 31.6 µM

O=C(N/N=C/c1ccccc1O)c1ccncc1
inactive: Potency [4] | Potency [7] | Potency [12]
active: Potency [1] 29.8 µM | Potency [18] 18.8 µM | Potency (Aromatase (Homo sapiens)) 5.96 µM

NNc1nc(-c2ccc(N)cc2)cs1
active: Potency [8] 27.3 µM | Potency [9] 12.2 µM
inactive: Potency [2] | Potency [4] | Potency [5] | activation [6] -1.53% | Potency [18] | Potency [12] | Potency [14] | Potency [15]

Nc1ccc2cc(S(=O)(=O)O)cc(O)c2c1N=Nc1ccccc1C(F)(F)F
active: Potency [8] 17.2 µM
inactive: Potency [2] | Potency [4] | Potency (Aromatase (Homo sapiens)) | Potency [11] | Potency [16] | Potency [13] | Potency [14] | Potency [15] | Potency [17]

CCCN(CCC)C(=O)C(CCC(=O)OCCCN1CCN(CCOC(=O)Cc2c(C)n(C(=O)c3ccc(Cl)cc3)c3ccc(OC)cc23)CC1)NC(=O)c1ccccc1 (stereo unspecified)
active: Potency [1] 26.6 µM | Potency [5] 7.56 µM [activator] | Potency [6] 0.211 µM | Potency [9] 29.8 µM | Potency [10] 21.1 µM
inactive: Potency [4] | Potency [7] | Potency [13] | Potency [14]

CC[C@@]1(O)C(=O)OCc2c1cc1n(c2=O)Cc2cc3c(CN(C)C)c(O)ccc3nc2-1
inactive: Potency [2] | Potency [4] | Potency [5]
active: Potency [3] 12 µM [inconclusive] | Potency [18] 7.5 µM | Potency (Aromatase (Homo sapiens)) 5.31 µM

O=C(OCC(COC(=O)c1ccccc1)(COC(=O)c1ccccc1)COC(=O)c1ccccc1)c1ccccc1
inactive: Potency [2] | Potency [4] | Potency [7] | Potency (Aromatase (Homo sapiens)) | Potency [8] | Potency [9] | Potency [10] | Potency [12] | Potency [14] | Potency [15]

CCCCCCCCCOC(=O)c1ccc(O)cc1
inactive: Potency [2] | Potency [7] | Potency [9] | Potency [10]
active: Potency (Aromatase (Homo sapiens)) 30.2 µM | Potency [8] 30.2 µM | Potency [14] 60.3 µM | Potency [15] 24.2 µM

CCCCN(CCCC)C(=O)N(CCCC)CCCC
inactive: Potency [2] | Potency [4] | Potency [7] | Potency [8] | Potency [9] | Potency [10] | Potency [11] | Potency [16] | Potency [12] | Potency [14] | Potency [15] | Potency [17]

CCCC(=O)OC[C@@H](OC(=O)CCC)[C@@H](OC(=O)CCC)[C@H](Cn1c2nc(=O)[nH]c(=O)c-2nc2cc(C)c(C)cc21)OC(=O)CCC
inactive: Potency [2] | Potency [4] | Potency [5] | Potency (Aromatase (Homo sapiens)) | Potency [8] | Potency [9] | Potency [11] | Potency [15]
active: Potency [18] 29.8 µM | Potency [14] 26.6 µM

CCCC(C)c1ccccc1O (stereo unspecified)
inactive: Potency [2] | Potency [3] | Potency [4] | Potency [5] | Potency [7] | Potency [8] | Potency [9] | Potency [10] | Potency [11] | Potency [16] | Potency [13] | Potency [14] | Potency [15] | Potency [17]

CC(C)CCCCCCCCCCCCCCC(=O)O
active: Potency [15] 24.5 µM
inactive: Potency [2] | Potency [4] | Potency [7] | Potency (Aromatase (Homo sapiens)) | Potency [8] | Potency [9] | Potency [10] | Potency [13] | Potency [14]

CC(C)n1nc(-c2cc3cc(O)ccc3[nH]2)c2c(N)ncnc21
active: Potency [1] 0.0944 µM | Potency (Aromatase (Homo sapiens)) 0.335 µM | Potency [9] 3.76 µM | Potency [10] 0.75 µM
inactive: Potency [5]

COc1cc(-c2ccc(N=C=O)c(OC)c2)ccc1N=C=O
inactive: Potency [2] | Potency [4] | Potency [7] | Potency (Aromatase (Homo sapiens)) | Potency [8] | Potency [10] | Potency [11] | Potency [14] | Potency [15] | Potency [17]

Cc1ccc(O)c(C(C)(C)C)c1
17.2 µM (active) and inactive: Potency [8]
15.3 µM (active) and inactive: Potency (Aromatase (Homo sapiens))
61 µM (active) and inactive: Potency [7] | Potency [10]
24.5 µM (active) and inactive: Potency [15]
30.6 µM (active) and inactive: Potency [14]
inactive: Potency [2] | Potency [9] | Potency [11] | Potency [16] | Potency [12] | Potency [17]

CCOC(=O)O[C@H](C)OC(=O)c1ccc2c(c1)cc(C(=O)NC1CCN(C(C)C)CC1)n2Cc1cc(-c2ccc(Cl)s2)on1
active: Potency [1] 4.54 µM | Potency [4] 45.8 µM | Potency (Aromatase (Homo sapiens)) 14.3 µM | Potency [8] 18.1 µM | Potency [14] 22.7 µM | Potency [15] 22.9 µM
inactive: Potency [7] | Potency [9]
